# Assay results from PubChem BioAssay (NCATS).
# Results filed as inconclusive are left out. Entries that show only a call come without a potency. The source made the active and inactive calls. The call rests on the fitted dose curve; in most records, active means well fitted inhibition curve with a large enough effect; inconclusive means small, poorly fitted or top-dose-only effect; inactive means no such curve, though single readings can be large or run the other way.
# System: Zika virus NS2B-NS3 protease (linked construct)
# Experiment: Primary screen NINDS Rhodamine qHTS for Zika virus inhibitors (AID 1347160); further: nearly all actives have a fitted effect of over 55% in size
# Conditions: purified NS2B-NS3 protease, Rhodamine110 substrate fluorescence; series mostly up to 33.1 µM
# In short: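 In 10 mM Tris-HCl pH 8.0 containing 0.01% Tween 20, linked NS2B-NS3 protease (25 nM final) is exposed to test compounds for 15 min. Cleavage of 1.5 microM Rhodamine110 substrate is tracked by fluorescence over 15 min.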
row,SMILES,Potency
1,COC(=O)C1=CO[C@@H](O[C@@H]2O[C@H](CO)[C@@H](O)[C@H](O)[C@H]2O)/C(=C\CO)[C@@H]1CC(=O)OCCc1ccc(O)cc1,inactive
2,C=C1CC/C=C(/C(=O)O)CCC2C1CC2(C)C (stereo unspecified),inactive
3,C=C1CC/C=C(/CO)C(=O)C[C@@H]2[C@@H]1C[C@@]2(C)COC(C)=O,inactive
4,CC1(C)C=Cc2c(ccc3c2[N+]([O-])=C2C3(O)CC34NC(=O)C5(CCCN5C3=O)CC4C2(C)C)O1 (stereo unspecified),inactive
5,CC1(CO)CCCC2(C)C3COC(=O)C3=CC(O)C12 (stereo unspecified),inactive
6,CC(C)(O)C1CC=C(C(=O)OC[C@H]2O[C@@H](OC(=O)C3=CCC(C(C)(C)O)CC3)[C@H](O)[C@@H](O)[C@@H]2O)CC1 (stereo partly specified),inactive
7,C/C=C/C=C/C(O)=C1/C(=O)[C@]2(C)C(=O)[C@@](C)(O)[C@H]1[C@H]([C@@]1(C)OC(=O)C(C)=C1O)[C@H]2C(=O)CC/C=C/C,inactive
8,O=C(O)Cn1nnc(-c2ccc(CN(CCCCOc3ccc(CN4CCCC4)cc3)CCc3ccccc3)cc2)n1,inactive
9,O=C(N[C@@H]1CC[C@@H](c2cccc(F)c2F)CN(CC(F)(F)F)C1=O)N1CCC(n2c(=O)[nH]c3ncccc32)CC1,inactive
10,C[C@@H]1O[C@@H](O[C@H]2[C@@H]3C=CO[C@@H](O[C@@H]4O[C@H](CO)[C@@H](O)[C@H](O)[C@H]4O)[C@@H]3[C@@]3(CO)O[C@@H]23)[C@H](O)[C@H](OC(=O)/C=C/c2ccc(O)c(O)c2)[C@H]1O,inactive
11,C[C@@H]1O[C@@H](OC2C(O[C@H]3[C@H](O[C@H]4CC[C@@]5(C)C(CC[C@]6(C)C5CC=C5C7CC(C)(C)CC(O)[C@]7(C)CC[C@]56C)C4(C)C)O[C@H](C(=O)O)[C@@H](O)[C@@H]3O)OC(CO)C(O)C2O)[C@H](O)[C@H](O)[C@H]1O (stereo partly specified),inactive
